Assay results taken from a collection of fitness landscapes (doi:10.1016/j.celrep.2020.107928).
The full ranking holds about 81,000 sequences; the median of “one-hybrid fitness for binding parS DNA” is about -0.17, and the highest 2% start at about 0.51. What follows is part of a selection rich in the highest values, with near analogues and random picks from the rest.

B1: Caulobacter ParB omega fusion; a variant is named by its letters at X, in order, B8GW30 (parent)
chain: MESVVVGEPGMSEGRRGLGRGLSALLGEVDAAPAQAPGEQLGGSREAPIEILQRNPDQPRRTFREEDLEDLSNSIREKGVLQPILVRPSPDTAGEYQIVAGERAWRAAQRAGLKTVPIMVRELDDLAVLEIGIIENVQRADLNVLEEALSYKVLMEKFERTQENIAQTIGKSXSHVANXMRLLXLPDEVQSYLVSGELTAXHARAIAAAADPVALAKQIIEGGLSVRETEALARKAPNLSAGKSKGGRPPRVKDTDTQALESDLSSVLGLDVSIDHRGSTGTLTITYATLEQLDDLCNRLTRGI

Variants of: B1
Test: one-hybrid fitness for binding parS DNA (scaled: cognate 1, non-cognate 0); higher = stronger binding
Settings: with parS DNA site
In short: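 Fitness is the rescaled log change in variant-to-wild-type read ratio, measured by Illumina sequencing of plasmids before and after bacterial one-hybrid selection. The scale puts cognate at 1 and non-cognate at 0. Selection of Caulobacter ParB libraries, four specificity codons randomised, took place in E. coli USO with a HIS3 reporter, site 19 bp from the promoter, over 48 hours at 37°C on M9-minus-histidine with 0.1 mM IPTG and 5 mM 3-AT.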

| Variant | one-hybrid fitness for binding parS DNA |
| --- | --- |
| LILG | ≤ 0.2 |
| TTYT | ≤ 0.2 |
| KWSC | ≤ 0.2 |
| LCWL | ≤ 0.2 |
| RCLC | 1.02 |
| RPLC | ≤ 0.2 |
| RSLK | ≤ 0.2 |
| RDLC | ≤ 0.2 |
| RSLC | 0.939 |
| RELC | ≤ 0.2 |
| QCAL | ≤ 0.2 |
| RIIL | ≤ 0.2 |
| MQLE | ≤ 0.2 |
| WYDG | ≤ 0.2 |
| RDFC | ≤ 0.2 |
| REFC | ≤ 0.2 |
| RPFC | ≤ 0.2 |
| RSFC | 0.892 |
| RSFM | 0.292 |
| RCFC | 1.03 |
| DKNG | ≤ 0.2 |
| YTIY | ≤ 0.2 |
| SSYC | ≤ 0.2 |
| RIVT | 0.788 |
| RIKT | 0.772 |
| RIKF | 0.303 |

| Variant | one-hybrid fitness for binding parS DNA |
| --- | --- |
| RIVH | ≤ 0.2 |
| RIVN | 0.407 |
| RIKM | 0.325 |
| RAFM | 0.331 |
| RAAC | 0.98 |
| RAAR | ≤ 0.2 |
| RAFC | 0.925 |
| RAAY | 0.478 |
| RAFF | 0.249 |
| SIFS | ≤ 0.2 |
| QSTM | ≤ 0.2 |
| HPTI | ≤ 0.2 |
| RRIA | 0.828 |
| RPPA | ≤ 0.2 |
| NRIA | ≤ 0.2 |
| RCPA | 0.432 |
| RRPA | 0.574 |
| NRNI | ≤ 0.2 |
| YNMN | ≤ 0.2 |
| KQFG | ≤ 0.2 |
| NYTR | ≤ 0.2 |
| EPTE | ≤ 0.2 |
| PWQI | ≤ 0.2 |
| FKHA | ≤ 0.2 |
| RRKE | ≤ 0.2 |
| RRVK | ≤ 0.2 |

| Variant | one-hybrid fitness for binding parS DNA |
| --- | --- |
| NRKT | ≤ 0.2 |
| RRVT | 0.607 |
| RRVF | ≤ 0.2 |
| RRKT | 0.59 |
| VTCL | ≤ 0.2 |
| GDYG | ≤ 0.2 |
| HEET | ≤ 0.2 |
| ALQS | ≤ 0.2 |
| RHTQ | ≤ 0.2 |
| RATQ | ≤ 0.2 |
| RPTT | ≤ 0.2 |
| RATK | ≤ 0.2 |
| RHTT | 0.868 |
| RITT | 0.931 |
| RITF | 0.254 |
| RETT | ≤ 0.2 |
| RATT | 0.915 |
| RHTR | ≤ 0.2 |
| RITM | 0.319 |
| RCTT | 0.949 |
| VVST | ≤ 0.2 |
| HWNY | ≤ 0.2 |
| MEIG | ≤ 0.2 |
| RMTT | 0.945 |
| RTTF | 0.253 |
| RMTL | ≤ 0.2 |

| Variant | one-hybrid fitness for binding parS DNA |
| --- | --- |
| RTTD | ≤ 0.2 |
| RRTF | ≤ 0.2 |
| RRTY | 0.398 |
| RLTR | ≤ 0.2 |
| RTTT | 0.917 |
| RLTT | 0.956 |
| RLTY | 0.48 |
| RRTT | 0.565 |
| RMTY | 0.497 |
| VTRD | ≤ 0.2 |
| SSGG | ≤ 0.2 |
| QKKR | ≤ 0.2 |
| CTAV | ≤ 0.2 |
| PDQD | ≤ 0.2 |
| DVDG | ≤ 0.2 |
| RKTY | 0.353 |
| DFTT | ≤ 0.2 |
| RSTR | ≤ 0.2 |
| RFTT | 0.836 |
| RKTT | 0.754 |
| RDTT | ≤ 0.2 |
| RKTF | ≤ 0.2 |
| RFTD | ≤ 0.2 |
| RSTT | 0.895 |
| CALF | ≤ 0.2 |
| HDLT | ≤ 0.2 |

| Variant | one-hybrid fitness for binding parS DNA |
| --- | --- |
| WILE | ≤ 0.2 |
| CTPG | ≤ 0.2 |
| CPIR | ≤ 0.2 |
| QLLW | ≤ 0.2 |
| TAMD | ≤ 0.2 |
| VFPY | ≤ 0.2 |
| RKKR | ≤ 0.2 |
| RKVC | 0.868 |
| RKVQ | ≤ 0.2 |
| RKKC | 0.694 |
| RKKQ | ≤ 0.2 |
| RKVP | ≤ 0.2 |
| WLFR | ≤ 0.2 |
| ESLF | ≤ 0.2 |
| DFNL | ≤ 0.2 |
| RNFM | ≤ 0.2 |
| RNAN | 0.301 |
| RNFC | 0.627 |
| RNFQ | ≤ 0.2 |
| RNAC | 0.754 |
| RNAP | ≤ 0.2 |
| AKFS | ≤ 0.2 |
| MTSR | ≤ 0.2 |
| VNNR | ≤ 0.2 |
| RRHD | ≤ 0.2 |
| RRHS | 0.645 |

| Variant | one-hybrid fitness for binding parS DNA |
| --- | --- |
| RRHP | ≤ 0.2 |
| RRHN | 0.689 |
| RRHK | ≤ 0.2 |
| RRHH | ≤ 0.2 |
| LFLC | ≤ 0.2 |
| DLIT | ≤ 0.2 |
| RDNY | ≤ 0.2 |
| TIRM | ≤ 0.2 |
| VENG | ≤ 0.2 |
| NEVT | ≤ 0.2 |
| GRRY | ≤ 0.2 |
| QQLD | ≤ 0.2 |
| MQRR | ≤ 0.2 |
| PCLL | ≤ 0.2 |
| ARAW | ≤ 0.2 |
| RIKC | 0.805 |
| RIVM | 0.281 |
| RIKR | ≤ 0.2 |
| RIVQ | ≤ 0.2 |
| RIKQ | ≤ 0.2 |
| RIVC | 0.942 |
| MKRV | ≤ 0.2 |
| RFFN | 0.262 |
| NFAC | ≤ 0.2 |
| RFAC | 0.91 |
| RFFY | 0.269 |

| Variant | one-hybrid fitness for binding parS DNA |
| --- | --- |
| RFFC | 0.674 |
| RFAN | 0.372 |
| WGLC | ≤ 0.2 |
| MPTN | ≤ 0.2 |
| GFLD | ≤ 0.2 |
| EFEC | ≤ 0.2 |
| RQFG | 0.917 |
| RQAR | ≤ 0.2 |
| RQFD | ≤ 0.2 |
| RQAY | 0.444 |
| RQAG | 1 |
| RQFN | 0.363 |
| WVPR | ≤ 0.2 |
| RQWP | ≤ 0.2 |
| RQQP | ≤ 0.2 |
| RQAP | ≤ 0.2 |
| RQSP | ≤ 0.2 |
| RQSN | 0.438 |
| RQWS | 0.959 |
| RQQD | ≤ 0.2 |
| RQWH | ≤ 0.2 |
| RQSS | 0.979 |
| RQAS | 0.988 |
| RQAH | ≤ 0.2 |
| RQQS | 0.987 |
| KHSR | ≤ 0.2 |

| Variant | one-hybrid fitness for binding parS DNA |
| --- | --- |
| ICNS | ≤ 0.2 |
| TSSN | ≤ 0.2 |
| FLHK | ≤ 0.2 |
| SFKN | ≤ 0.2 |
| PRKR | ≤ 0.2 |
| NSVS | ≤ 0.2 |
| GRDV | ≤ 0.2 |
| RQYS | 1 |
| RQYP | ≤ 0.2 |
| RQCS | 0.976 |
| RQCN | 0.416 |
| RQFH | ≤ 0.2 |
| RQLS | 1.02 |
| RQYN | 0.393 |
| RQLN | 0.439 |
| RQLP | ≤ 0.2 |
| RQFP | ≤ 0.2 |
| RQFS | 0.957 |
| RQCH | ≤ 0.2 |
